Consider 40 compounds from PubChem BioAssay (NCI).

Each structure is given as a SMILES string. About 83,000 compounds went through this panel and 20% of them were active in at least one assay; those are over-represented in the sample as a whole.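 Step 1: grow cells in 96-well plates. Step 2: add test compound at a single concentration. Step 3: incubate 48 h. Step 4: record percent growth.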 Activity calls are given as the source filed them.

The subject of this assay is U251 CNS. As to the kind of experiment: NCI-60 one-dose screen, 48 h (100 = growth as untreated, 0 = no growth, -100 = all killed). The settings on record: 10 µM. The procedure: Growth inhibition of the U251 human tumor cell line is measured as a screen for anti-cancer activity. Cells are grown in 96 well plates and exposed to the test compound for 48 hours. Compounds are tested at a single concentration, which is 10^-5 M for most compounds. The reported endpoint is percent growth (GI% or GIPRCNT), where numbers from 0 - 100% represent growth inhibition, and numbers from -100% - 0 represent cell death. For example, a value of 40 represents 60% growth inhibition. A value of 0 means no net growth occurred over the course of the experiment. A value of -40 indicates 40% of cells at the beginning of the experiment died by the end of the experiment. A value of -100 means all cells are dead at the end of the experiment.
NCI-60 Human Tumor Cell Lines Screen was performed using the standard one-dose NCI protocol, which is described in more detail at https://dtp.cancer.gov/discovery_development/nci-60/default.htm.
Compounds with GIPRCNT values below 10 were considered active. Activity score was based on GIPRCNT using the following formula: […]
Score is 0 for GIPRCNT values of 100 or above, 50 for GIPRCNT values of 0, and 100 for GIPRCNT values of -100.
As for `COc1cc(/C=C/C(=O)c2ccc(F)cc2)ccc1Oc1nc(Nc2ccc(F)cc2)nc(N(C)C)n1`, the growth was 9.68% (active).

In the case of `COC1CC(Cn2cc(COc3ccc4ccc(=O)oc4c3)nn2)C(OCc2ccccc2)C(OCc2ccccc2)C1OCc1ccccc1` (stereo not given), the growth was 100% (inactive).

As for `Cc1ccc(/C(CSc2nnc(-c3c[nH]c4ccccc34)n2-c2ccccc2)=N/O)cc1`, the growth was 10.4% (inactive).

With `O=C(NCCCCC(c1ccc(F)cc1)c1ccc(F)cc1)NCCCc1cccnc1`, the growth is 26.4% (inactive).

Consider `Cc1noc2c(Cc3ccccc3)nn(CC(=O)N/N=C/c3ccc(Cl)cc3)c(=O)c12`, for which the growth is 21.6% (inactive).

Take `Cc1ccc(-c2nc3ccc(C(=O)N=Nc4c(O)[nH]c5ccc(Cl)cc45)cc3[nH]2)cc1`: the growth was -100% (active).

For `O=C1NC(=NC2CCCCCC2)N/C1=C\c1ccc2ncoc2c1`, the growth is 32.7% (inactive).

For the compound `O=C1Nc2ccc(Cl)cc2/C1=C/c1cccc(OCc2ccccn2)c1`, the growth was -90.7% (active).

Turning to `O=C(CS(=O)(=O)c1oc(-c2ccc(Cl)cc2)nc1S(=O)(=O)c1ccccc1)N1CCCC1`, the growth was 37.5% (inactive).

Regarding `CCCCOc1ccc(Nc2nc3ccccc3nc2Nc2ccc(OCCCC)cc2)cc1`, the growth is 67.3% (inactive).

Take `CS(=O)(=O)Nc1ccc(-c2ccc3c(c2)ncn3-c2ccc(NC(=O)Nc3ccc(Br)cc3)cc2)cc1`: the growth is 3.88% (active).

As for `O=c1[nH]c2ccccc2cc1CSc1ccc(Nc2nccc(-c3ccc(C(F)(F)F)cc3)n2)cc1`, the growth was -26.4% (active).

On to `CCCCSc1nc(Nc2ccc(/C(C)=N/NC(N)=S)cc2)c(C#N)c(-c2ccc(OC)cc2)n1`, for which the growth is 22.8% (inactive).

`CC(=C(c1ccc(OCCN2CCCCCC2)cc1)c1ccc(OCCN2CCCCCC2)cc1)c1ccc(Cl)cc1`: the growth is -100% (active).

For the compound `CSc1nc(-c2cccc(C)c2)c2cc(-c3ccccc3)n(C)c2n1`, the growth was 17.4% (inactive).

For the compound `Nc1nc(Nc2ccccc2)nn1Cc1c(Cl)cccc1Cl`, the growth was 53.8% (inactive).

Turning to `O=C(Nc1ccncc1)c1ccc(-n2c(=O)[nH]c3ccccc3c2=O)cc1`, the growth is 99.7% (inactive).

As to `COc1cccc(C(N)=Nc2ccc(OCCCCCCn3cncn3)cc2)c1`, the growth was 10.3% (inactive).

Regarding `CC1(C)CC[C@]2(C(=O)NCCCNCCCCNCCCN)CC[C@]3(C)C(=CC[C@@H]4[C@@]5(C)Cc6c([nH]c7ccccc67)C(C)(C)[C@@H]5CC[C@]43C)[C@H]2C1`, the growth was 89.5% (inactive).

As for `O=C(Nc1cccc(-c2cn(-c3ccc4oc(=O)ccc4c3)nn2)c1)Nc1cc(C(F)(F)F)cc(C(F)(F)F)c1`, the growth was 13.4% (inactive).

As to `CC(=O)Nc1ccc(-c2cn(-c3cccc(C(=O)Nc4cc(CN5CCOCC5)cc(C(F)(F)F)c4)c3)nn2)cn1`, the growth was -71.9% (active).

Take `CCCCSc1nc(Nc2ccc(/C(C)=N/NC(N)=S)cc2)c(C#N)c(-c2ccccc2)n1`: the growth was 18.8% (inactive).

On to `CCOc1ccc(Nc2nc3ccccc3nc2Nc2ccc(OCC)cc2)cc1`, for which the growth is 32.3% (inactive).

Consider `CCOc1ccc(/C=N/NC(=O)Cn2nc(Cc3ccccc3)c3onc(C)c3c2=O)cc1`, for which the growth was -21.4% (active).

Turning to `Cc1ccn2c(C(=O)c3ccccc3)cc(-c3cc(-c4ccc(N(C)C)cc4)c(C#N)c(N)n3)c2c1`, the growth was 31.9% (inactive).

As for `CCOC(=O)CNC(=O)CN(Cc1ccccc1)C(=O)[C@@]1(C)CCC[C@]2(C)[C@H]3C[C@H]4C(C(C)C)=C[C@]3(CC[C@H]21)[C@@H]1C(=O)OC(=O)[C@@H]14`, the growth is 44.4% (inactive).

With `O=C(CNc1nc(-c2ccccc2)cs1)Nc1ccc(Br)cc1`, the growth is -89.8% (active).

As to `COC(=O)C(Cc1ccc(O)c(O)c1)NC(=O)C(CSC/C=C(\C)CCCC(C)CCCC(C)CCCC(C)C)NC(C)=O` (stereo not given), the growth is 4.85% (active).

For the compound `C=C1CCC2C3(C)COC(c4c(F)cccc4F)OC3CCC2(C)C1C/C=C1/C(=O)OCC1O` (stereo not given), the growth was -94.2% (active).

As to `COc1ccc(CN2[C@@H](C(=O)NCc3ccc(C(=O)NO)cc3)Cc3c([nH]c4ccccc34)[C@@H]2C)cc1`, the growth is 33% (inactive).

Consider `CC(=O)NS(=O)(=O)c1ccc(NC(=O)CSC2=NC(c3ccccc3)C(C(C)=O)=C(C)N2)cc1` (stereo not given), for which the growth was 116% (inactive).

`Cn1cc(/C=N/Nc2ccnc3cc(Cl)ccc23)c2ccccc21`: the growth was -49.8% (active).

As for `COc1ccc2c3nc4cc(C)c(C)cc4nc3n(CCN(C)C)c2c1`, the growth is -73.1% (active).

Take `COc1ccc(C(=O)Nc2ccc(-c3ccc4c(c3)NC(=O)/C4=C\c3ccc[nH]3)cc2)cc1`: the growth was 32.8% (inactive).

As to `COc1ccc(-c2ccc(SCC(=O)Nc3ccc(C#N)cc3)nn2)cc1`, the growth was 70.7% (inactive).

For `COc1ccccc1[C@H]1C(C(=O)c2ccc(Cl)cc2)C2(N[C@@H]1c1ccccc1)C(=O)Nc1ccccc12` (stereo not given in full), the growth is -31% (active).

For the compound `O=C(CNc1nc(-c2ccccc2)cs1)Nc1ccccc1`, the growth is -85.2% (active).

For the compound `O=C(CSc1nnc(-c2c[nH]c3ccccc23)n1-c1ccccc1)Nc1ccc(C(=O)/C=C/c2ccccc2Cl)cc1`, the growth is 65.7% (inactive).

As to `Cc1ccc2nc(-c3ccc(-c4nnc(SCC(=O)Nc5ccc(Cl)cc5)o4)cc3)[nH]c2c1`, the growth is -21% (active).

As to `O=C1CCC(N2Cc3c(C#CCCCNC(=O)c4ccc(NC(=O)[C@@H]5NC6(CCCCC6)[C@@]6(C(=O)Nc7cc(Cl)ccc76)[C@H]5c5cccc(Cl)c5F)cc4)cccc3C2=O)C(=O)N1` (stereo not given in full), the growth is 55.4% (inactive).
